18 molecules from PubChem BioAssay (EPA / NIEHS) can be followed below.

Assay [1] can be described thus: CCTE_Shafer_MEA_acute_AB: CCTE's Alamar Blue Assay for Cytotoxicity in the Neural Acute Assay, Shafer Lab (AID 2284069; active means hit-call score of the fitted dose curve at least 0.9, where 1 is the maximum;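 further: active compounds lower the viability signal compared with DMSO wells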). A digest of the protocol:
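Resazurin reduction (CellTiter Blue, 1:6 in fresh medium) read at ex 544/em 590 nm marks viability loss relative to DMSO. Cells: primary rat cortical neuron networks on microelectrode arrays, treated after baseline recording at 13 or 15 days in vitro.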

Assay [2] can be described thus: CCTE_Shafer_MEA_dev_spike_duration_mean: CCTE's Neural Network Formation Assay for Mean Spike Duration, Shafer Lab (AID 2284051).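 On AC50: potency for a decrease in mean network spike duration versus DMSO.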 A digest of the protocol: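 Spontaneous activity was recorded on days 5, 7, 9 and 12 from rat cortical cultures grown on microelectrode arrays and dosed continuously from day 0, with media and compound renewed after the DIV 5 and 9 recordings. Network-spike duration was collapsed by area under the curve.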

Assay [3] in a line: CCTE_Shafer_MEA_dev_per_network_spike_spike_number_mean: CCTE's Neural Network Formation Assay for Mean Number of Spikes in a Network Spike, Shafer Lab (AID 2284053).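 On AC50: fitted as decrease in spikes per network spike relative to DMSO.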 In a few lines:
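Mean spike count within each network spike, taken in a 0.05 s window at its peak, was recorded on days 5, 7, 9 and 12 and integrated as trapezoidal area under the curve. Rat cortical cultures on MEA plates received continuous compound from day 0, refreshed at medium changes on DIV 5 and 9.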

Assay [4] in a line: CCTE_Shafer_MEA_dev_per_network_spike_spike_percent: CCTE's Neural Network Formation Assay for Percent of Spikes in a Network Spike, Shafer Lab (AID 2284054). A digest of the protocol: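 Rat primary cortical neurons were grown on 48-well MEA plates (16 electrodes/well), exposed from plating day 0 through day 12, with treatment renewed on DIV 5 and 9. Percent of spikes within 0.05 s network-spike peaks was measured, summarised as AUC across days 5, 7, 9, 12.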

Assay [5] can be described thus: CCTE_Shafer_MEA_dev_LDH: CCTE's Lactate Dehydrogenase Assay for Cytotoxicity in the Neural Network Formation Assay, Shafer Lab (AID 2284068; active means hit-call score of the fitted dose curve at least 0.9, where 1 is the maximum;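 further: exposure for twelve days from plating with re-dosing on DIV 5 and 9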). A digest of the protocol:
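Primary rat cortical neurons were cultured on PEI-coated MEA plates and exposed from plating through day 12, with compound renewed at medium changes on DIV 5 and 9. LDH activity was read spectrophotometrically; loss of signal versus DMSO indicates reduced viability.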

A short description of assay [6]: CCTE_Shafer_MEA_dev_AB: CCTE's Alamar Blue Assay for Cytotoxicity in the Neural Network Formation Assay, Shafer Lab (AID 2284083; active means hit-call score of the fitted dose curve at least 0.9, where 1 is the maximum;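 further: resazurin reduction fluorescence as viability of cultured neurons; twelve days of exposure from plating with re-dosing on DIV 5 and 9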). A digest of the protocol:
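Resazurin fluorescence, relative to DMSO, gauges viability after twelve days of exposure that began at plating of rat cortical neurons (1.5 x 10^5 cells/well, 48-well MEA); treatment renewed with full medium exchange on DIV 5 and 9.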

Another assay has as its system DIO2 (gene 1734). Description: CCTE_GLTED_hDIO2: CCTE's human Deiodinase 2 (DIO2) Inhibition Assay, Great Lakes Toxicology and Ecology Division (GLTED) Lab (AID 2284050; active means hit-call score of the fitted dose curve at least 0.9, where 1 is the maximum). The method, then: (§1) CCTE_GLTED_hDIO2 is a cell-free, single-readout assay designed to test the inhibitory activity of chemicals toward human iodothyronine Deiodinase type 2 (DIO2) enzyme. Enzyme is incubated in presence of test chemical for 3 hours during which uninhibited enzyme liberates free iodide from substrate. Free iodide is measured in a second step using the Sandell-Kolthoff method.CCTE_GLTED_hDIO2 is the assay component measured from the CCTE_GLTED_hDIO2 assay. It is designed to make measurements of enzyme activity, a form of enzyme reporter, as detected with absorbance signals by spectrophotometry.Data from the assay component CCTE_GLTED_hDIO2 was analyzed into 1 assay endpoint. This assay endpoint, CCTE_GLTED_hDIO2, was analyzed in the positive analysis fitting direction relative to DMSO as the negative control and baseline of activity. Using a type of enzyme reporter, loss-of-signal activity can be used to understand changes in the enzymatic activity as they relate to the gene DIO2. Furthermore, this assay endpoint can be referred to as a primary readout, because the performed assay has only produced 1 assay endpoint. To generalize the intended target to other relatable targets, this assay endpoint is annotated to the 'deiodinase' intended target family, where the subfamily is 'deiodinase Type 2'.
(§2) Human deiodinase type 2 (hDIO2) assay, developed at Great Lakes Toxicology and Ecology Division (GLTED) within the EPA's Center for Computational Toxicology and Exposure (CCTE), is designed to test the chemicals' ability to inhibit DIO2. Assay is based on iodide release measured by the Sandell-Kolthoff method and is run in 96-well plate format with assay plates run in triplicate (n=3). The method used for the deiodinase assay was largely based on Renko et al. (2012, 2015). These works describe the utilization of the SK reaction to measure deiodinase-liberated iodide in a 96-well-plate format. The SK reaction is based on the reduction of the yellow-colored cerium IV to the non-colored cerium III by arsenic, with the rate of this reaction increased in the presence of iodide in a concentration-dependent manner (Sandell and Kolthoff, 1937). Iodinated test chemicals can interfere as competitive inhibitors, or if the stock chemical has contaminating free-iodide present. Other chemicals, e.g.: nitrite, iron, and thiocyanate can interfere with the Sandell-Kolthoff reaction (see Sandell and Kolthoff, 1937).

For a further assay, the system named is DIO3 (gene 1735). The experiment in a line: CCTE_GLTED_hDIO3: CCTE's human Deiodinase 3 (DIO3) Inhibition Assay, Great Lakes Toxicology and Ecology Division (GLTED) Lab (AID 2284055; active means hit-call score of the fitted dose curve at least 0.9, where 1 is the maximum;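 further: potency is for inhibition seen as loss of released iodide signal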). How it is done: as §1, with “CCTE_GLTED_hDIO3” for “CCTE_GLTED_hDIO2”, “3 (DIO3)” for “2 (DIO2)”, “method.CCTE_GLTED_hDIO3” for “method.CCTE_GLTED_hDIO2”, “CCTE_GLTED_hDIO3,” for “CCTE_GLTED_hDIO2,”, “DIO3.” for “DIO2.”, “3'.” for “2'.”
as §2, with “[…]” for “2 (hDIO2)”, “DIO3. Assay uses human deiodinase type 3 (DIO3) enzyme produced with adenovirus expression system.” for “DIO2.”

Each structure is given as a SMILES string. Several values for one entry are separate records, joined by “and”; a condition that tells them apart may be missing. Equal entries are not always repeated. Records with an inconclusive call do not appear. More than one record can exist for a structure, and the calls need not agree. Activity calls are given as the source filed them. How the source made its calls, unless noted: active means hit-call score of the fitted dose curve at least 0.9, where 1 is the maximum; inactive means score below 0.9.

On to `CC1COC(Cn2cncn2)(c2ccc(Oc3ccc(Cl)cc3)cc2Cl)O1` (configuration not stated), for which, in assay [1], the result was inactive.

For `CCOc1cc(Oc2ccc(C(F)(F)F)cc2Cl)ccc1[N+](=O)[O-]`, the concentration at half-maximal activity (AC50) (as a rule, the concentration giving half of the maximal activity seen) is 4.18 µM (active) in assay [2]; 4.48 µM (active) in assay [3]; 13.2 µM (active) in assay [4]; 17.7 µM (active) in assay [5]; 30 µM (active) in assay [6].

With `Fc1ccc(Oc2ccnc3cc(Cl)cc(Cl)c23)cc1`, the AC50 is 10.1 µM (active) with DIO2 (gene 1734) and 0.965 µM (active) in the assay on DIO3 (gene 1735). The molecule was classed as inactive in assay [1].

Consider `OC(c1ccc(Cl)cc1)(c1cncnc1)c1ccccc1Cl` (configuration not stated), for which the molecule was called inactive in assay [1].

For `COC(=O)C(C)Oc1ccc(Oc2ccc(Cl)cc2Cl)cc1` (configuration not stated), the outcome in assay [1] was inactive.

`C=CCC1=C(C)[C@@H](OC(=O)[C@@H]2[C@@H](C=C(C)C)C2(C)C)CC1=O`: the outcome in assay [3], in assay [4] and in assay [1] was inactive. Also, the AC50 in assay [6] was 1.98 µM (active).

For the molecule `CCCCC(CC)COC(=O)c1ccccc1C(=O)OCC(CC)CCCC` (configuration not stated), the AC50 in assay [2] was 9.35 µM (active) and 4.75 µM (active); in assay [3], 6.42 µM (active) and 4.63 µM (active); in assay [4] it was 7.71 µM (active) and 22.4 µM (active); in assay [5], 11.3 µM (active); in assay [6] it was 12.4 µM (active). The outcome in assay [2], in assay [3], in assay [4], in assay [5] and in assay [6] was inactive.

On to `CO/C=C(/C(=O)OC)c1ccccc1Oc1cc(Oc2ccccc2C#N)ncn1`, for which the concentration at half-maximal activity (AC50) is 1.08 µM (active) and 874 nM (active) in assay [2]; 1.49 µM (active) and 1.1 µM (active) in assay [3]; 1.83 µM (active) and 433 nM (active) in assay [4]; 507 nM (active) and 1.41 µM (active) in assay [5]; 1.73 µM (active) and 2.19 µM (active) in assay [6]. Further, the molecule was called inactive in assay [1].

As to `C=CCC1=C(C)C(OC(=O)C2C(C=C(C)C)C2(C)C)CC1=O` (configuration not stated), the AC50 in the assay with DIO2 (gene 1734) is 44.9 µM (active); in assay [3] it was 24.5 µM (active); in assay [4], 4.76 µM (active); in the assay with DIO3 (gene 1735), 40.9 µM (active); in assay [5], 23.6 µM (active); in assay [6] it was 22.8 µM (active). The outcome in assay [2], in assay [3], in assay [4], in assay [1] and in assay [6] was inactive.

Consider `CON(C)C(=O)Nc1ccc(Cl)c(Cl)c1`, for which the call in assay [1] was inactive.

For `COP(=S)(OC)Oc1nc(Cl)c(Cl)cc1Cl`, the result in assay [2], in assay [3], in assay [4], in assay [5] and in assay [6] was inactive.

As to `COc1ccc(C(c2ccc(OC)cc2)C(Cl)(Cl)Cl)cc1`, the AC50 was 2.99 µM (active) in assay [2]; 9.95 µM (active) in assay [3]; 3.28 µM (active) in assay [4]; 4.87 µM (active) in assay [5]; 12.2 µM (active) in assay [6].

With `CCOC(=O)CC(SP(=S)(OC)OC)C(=O)OCC` (configuration not stated), the AC50 in assay [2] was 13.1 µM (active) and 4.76 µM (active); in assay [3], 13 µM (active) and 8.1 µM (active); in assay [4], 11 µM (active) and 3.69 µM (active); in assay [5], 19.9 µM (active) and 24.6 µM (active); in assay [6], 22.9 µM (active) and 25.1 µM (active).

As for `Oc1ccccc1-c1ccccc1`, the values for the AC50 in the assay on DIO2 (gene 1734) and in the assay on DIO3 (gene 1735) were 38.2 µM (active) and 89.4 µM (active), respectively.

Regarding `C=CC1(C)OC(=O)N(c2cc(Cl)cc(Cl)c2)C1=O` (configuration not stated), the call in assay [2], in assay [3], in assay [4], in assay [5] and in assay [6] was inactive.

For the molecule `CCCC1COC(Cn2cncn2)(c2ccc(Cl)cc2Cl)O1` (configuration not stated), in assay [1], the molecule was classed as inactive.

Take `CC(C)(C)c1ccc(CSc2cnn(C(C)(C)C)c(=O)c2Cl)cc1`: the concentration at half-maximal activity (AC50) was 0.00163 µM (active) in assay [2]; 0.00169 µM (active) in assay [3]; 0.00179 µM (active) in assay [4]; 0.00284 µM (active) in assay [5]; 0.0115 µM (active) in assay [6].

For the molecule `C#CCOS(=O)OC1CCCCC1Oc1ccc(C(C)(C)C)cc1` (configuration not stated), the outcome in assay [1] was inactive.
